Reference: the supplement of paper PMC7411054
Where a name gives a salt, the structure may show the parent alone.

Legend:
Test in all cases: lowest phenotypically active concentration; higher = less potent
Details in all cases: treatment time: 24 h
[1] = tested on: A549-CANX-COX4
Summary of the method: (§1)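 Cells from fifteen gene-edited reporter lines (A549, HepG2 and WPMY1) were treated for 24 h at 0.3, 1, 3 or 9 µM and imaged live, four wells per condition. Features were normalised per well to solvent control wells. A condition deviated if ≥3 of 4 wells passed the 95th percentile of control Euclidean distances and was reproducible if its median replicate Pearson correlation beat the 95th percentile of non-replicates; phenotypic activity needed both.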

[2] = tested on: HepG2-CANX-COX4
Summary of the method: as §1

[3] = tested on: WPMY1-ACTB-RAB5A
Summary of the method: as §1

[4] = tested on: WPMY1-CANX-COX4
Summary of the method: as §1

[5] = tested on: WPMY1-TP53BP1-CLTA
Summary of the method: as §1

[6] = tested on: WPMY1-TUBA1B-RELA
Summary of the method: as §1

[7] = tested on: HepG2-TP53BP1-CLTA
Summary of the method: as §1

[8] = tested on: A549-TP53BP1-CLTA
Summary of the method: as §1

[9] = tested on: HepG2-GM130-SQSTM1
Summary of the method: as §1

[10] = tested on: HepG2-TUBA1B-RELA
Summary of the method: as §1

Measured: lowest phenotypically active concentration

CC(C)C(=O)SCCCCCCC(=O)Nc1nc(-c2ccccc2)cs1
1 µM: [1] | [3] | [4] | [6]
3 µM: [2]
9 µM: [5]

COc1c(Cl)cc2c([nH]c3cnccc32)c1NC(=O)c1cccnc1C [ML 120B dihydrochloride]
9 µM: [1] | [2] | [7]

CC1(C)O[C@@H]2C[C@H]3[C@@H]4C[C@H](F)C5=CC(=O)C=C[C@]5(C)[C@@]4(F)[C@@H](O)C[C@]3(C)[C@]2(C(=O)CO)O1 [fluocinolone acetonide]
≤ 0.3 µM: [1] | [8] | [3]

Cc1nnc(-c2ccc3occ(-c4ccc(S(C)=O)cc4)c3c2)o1 (stereo not given)
3 µM: [10]
9 µM: [1] | [8] | [2] | [9] | [3] | [4] | [5]

CC/C(=C(/c1ccccc1)c1ccc(OCCN(C)C)cc1)c1ccccc1 [tamoxifen]
9 µM: [1] | [9] | [7] | [3] | [4] | [5] | [6]
3 µM: [10]

OCc1cc(C(O)CNCCCCCCOCCCCc2ccccc2)ccc1O (stereo not given) [salmeterol]
3 µM: [4]
9 µM: [1] | [9] | [7] | [10] | [3] | [5] | [6]

N#C/C(=C/c1ccc(O)c(O)c1)C(=O)NCCCCc1ccccc1
9 µM: [1] | [2] | [9] | [7] | [3] | [4] | [5] | [6]

C=C1C(=O)O[C@@H]2[C@H]3O[C@]3(C)CCC=C(C)CC[C@@H]12 [Parthenolide]
9 µM: [1] | [2] | [3] | [4] | [6]
3 µM: [9]

CC(C)(C)c1cc(C(=O)/C=C/c2ccc(C(=O)O)cc2)cc(C(C)(C)C)c1
≤ 0.3 µM: [2] | [3] | [4] | [5]
9 µM: [1] | [9] | [7]
3 µM: [6]

CCCCc1oc2ccc(NS(C)(=O)=O)cc2c1C(=O)c1ccc(OCCCN(CCCC)CCCC)cc1 [dronedarone]
3 µM: [10]
9 µM: [1] | [9] | [7] | [3] | [4] | [5] | [6]

CCCCOc1c(C(=O)c2c(F)cc(C)cc2F)cnc2[nH]ncc12
≤ 0.3 µM: [1] | [10] | [3] | [4]
3 µM: [7] | [6]
9 µM: [9]

O=C1/C(=C\c2ccncc2)CCC/C1=C\c1ccncc1
3 µM: [1] | [2] | [7] | [10] | [3] | [4] | [6]
9 µM: [5]
1 µM: [9]

CCn1c(=O)n([C@H]2CCCN(c3nccc(-c4cc5ccccc5o4)n3)C2)c2ccccc21
9 µM: [8]
3 µM: [1] | [4]

C[C@@H](Nc1ncnc2[nH]c(-c3ccc(O)cc3)cc12)c1ccccc1 [PKI 166 hydrochloride]
9 µM: [2] | [7] | [10] | [3] | [6]
3 µM: [1] | [8] | [4] | [5]

COc1ccc(-c2cnc(-c3cccc4c3-c3ccccc3C4=O)o2)cc1
≤ 0.3 µM: [1] | [8] | [3] | [4] | [5] | [6]

O=S(=O)(c1cccc2c(O)nccc12)N1CCCNCC1 [HA 1100 hydrochloride]
9 µM: [1] | [8] | [9] | [3] | [5]
3 µM: [4] | [6]
1 µM: [7]
≤ 0.3 µM: [2]

C/C(=N/NC(=N)N)c1ccc(NC(=O)Nc2ccc(/C(C)=N/NC(=N)N)cc2)cc1
9 µM: [1] | [2] | [7]
3 µM: [9] | [10] | [3] | [4]

Nc1nccc(-c2ccc3noc(-c4ccc(Cl)cc4)c3c2)n1 [PIM-1 Inhibitor 2]
9 µM: [1] | [8] | [7] | [3] | [4] | [5] | [6]

C[C@@H]1C[C@H]2[C@@H]3CCC4=CC(=O)C=C[C@]4(C)[C@@]3(Cl)[C@@H](O)C[C@]2(C)[C@@]1(OC(=O)c1ccco1)C(=O)CCl [mometasone furoate]
≤ 0.3 µM: [1] | [8]

Cc1cccc(C)c1OCC(=O)N[C@@H](Cc1ccccc1)[C@@H](O)C[C@H](Cc1ccccc1)NC(=O)[C@H](C(C)C)N1CCCNC1=O [lopinavir]
9 µM: [1] | [10] | [4]

COc1cc2c(cc1NS(=O)(=O)c1ccc(Br)cc1C)n(C)c(=O)n2C
3 µM: [2] | [10]
9 µM: [1] | [8] | [9]

CCCOc1ccc(CCc2nc3cc(-c4c(C)noc4C)ccc3n2CCN2CCOCC2)cc1
9 µM: [1] | [2] | [7]

O=c1c(-c2ccc(O)cc2)coc2cc(O[C@@H]3O[C@H](CO)[C@@H](O)[C@H](O)[C@H]3O)cc(O)c12 [Genistin]
9 µM: [1] | [8] | [3] | [4] | [5]

CC(C)n1c(/C=C/[C@@H](O)C[C@@H](O)CC(=O)O)c(-c2ccc(F)cc2)c2ccccc21 [fluvastatin]
1 µM: [9] | [3]
9 µM: [1] | [8] | [5]
3 µM: [2] | [7] | [10] | [4] | [6]

C=C1CC[C@@H]2[C@](C)(CO)[C@H](O)CC[C@@]2(C)[C@@H]1C/C=C1/C(=O)OC[C@H]1O [Andrographolide]
9 µM: [1] | [6]
3 µM: [2] | [7] | [10]
1 µM: [9]

O=C(O)Cc1cccc(OCCCN(Cc2cccc(C(F)(F)F)c2Cl)CC(c2ccccc2)c2ccccc2)c1 [GW 3965 hydrochloride]
9 µM: [1]

O[C@H](CNC[C@H](O)[C@@H]1CCc2cc(F)ccc2O1)[C@@H]1CCc2cc(F)ccc2O1 [nebivolol]
3 µM: [10] | [3] | [6]
9 µM: [7] | [4] | [5]

N#Cc1cccc(-c2c[nH]c3ncnc(N4CCOCC4)c23)c1
1 µM: [10]
3 µM: [2] | [9] | [7] | [5]
9 µM: [3] | [4]

O=C(Nc1nc2cc(C(F)(F)F)cc(NC3CC3)n2n1)c1cccnc1
3 µM: [2] | [3] | [5]
9 µM: [7] | [10] | [4]

O=C(CCCN1CCC(O)(c2ccc(Cl)cc2)CC1)c1ccc(F)cc1 [haloperidol]
9 µM: [9] | [7] | [10]

CN1CCC(CN2c3ccccc3Sc3ccccc32)C1 (stereo not given) [methdilazine]
9 µM: [9] | [7] | [10] | [3] | [4] | [5] | [6]

CC(CN1c2ccccc2Sc2ccccc21)N(C)C (stereo not given) [promethazine]
9 µM: [9] | [7] | [10] | [3] | [5] | [6]

CC(=O)O[C@@H]1C[C@H]2C(C)(C)C(=O)C=C[C@]2(C)[C@H]2CC[C@@]3(C)[C@H](c4ccoc4)OC(=O)[C@H]4O[C@]43[C@@]21C [gedunin]
9 µM: [9] | [10] | [4]
1 µM: [2]
3 µM: [7] | [3]

COc1ccc(Cl)cc1NC(=O)Nc1cc(C)nc2ccccc12
3 µM: [9] | [7] | [10]
1 µM: [2]

CN(C)CCCN1c2ccccc2CCc2ccc(Cl)cc21 [clomipramine]
9 µM: [7] | [10] | [3] | [4] | [5] | [6]

CNCCCC12CCC(c3ccccc31)c1ccccc12 [maprotiline]
9 µM: [9] | [7] | [3] | [4] | [5] | [6]
3 µM: [10]

Cc1cc2nc(NCCCO)n(CC(=O)c3cc(C(C)(C)C)c(O)c(C(C)(C)C)c3)c2cc1C
9 µM: [10]

CC(=O)Nc1ccc(NC(=S)NC(=O)c2ccc(C(C)(C)C)cc2)cc1 [Tenovin-1]
1 µM: [5] | [6]
9 µM: [7] | [4]
≤ 0.3 µM: [3]
3 µM: [2] | [10]

Cc1c(O)cccc1C(=O)N[C@@H](CSc1ccccc1)[C@H](O)CN1C[C@H]2CCCC[C@H]2C[C@H]1C(=O)NC(C)(C)C [nelfinavir]
3 µM: [2] | [3]
9 µM: [9] | [10] | [4] | [6]

O=c1cc(N2CCOCC2)oc2c(-c3cccc4c3sc3ccccc34)cccc12
1 µM: [9] | [7] | [10] | [3] | [4]
9 µM: [6]
3 µM: [2] | [5]

CNCCCN1c2ccccc2CCc2ccccc21 [desipramine]
9 µM: [10] | [3] | [6]

CC(CN(C)C)CN1c2ccccc2CCc2ccccc21 (stereo not given) [trimipramine]
9 µM: [10] | [3] | [4]

CN1CCN(c2ccc(-c3cccc(CN4CCOCC4)c3)cc2NC(=O)c2c[nH]c(=O)cc2C(F)(F)F)CC1
9 µM: [9] | [7] | [10] | [4] | [5] | [6]
